# USP28 block = blocks human USP28 ubiquitin-rhodamine cleavage. AID 1645857. 47,000 tested, 3% active. inhibition, % at 25 µM. purified USP28, Ub-rhodamine cleavage fluorescence, 30 min
# USP17 block = inhibitors of human USP17 deubiquitinase; A8MUK1; purified USP17, Ub-rhodamine cleavage fluorescence, 3 h; inhibition, % at 50 µM; 47,000 tested, 6.5% active; AID 1645855
# Target sequence (A8MUK1 whole entry, looked up): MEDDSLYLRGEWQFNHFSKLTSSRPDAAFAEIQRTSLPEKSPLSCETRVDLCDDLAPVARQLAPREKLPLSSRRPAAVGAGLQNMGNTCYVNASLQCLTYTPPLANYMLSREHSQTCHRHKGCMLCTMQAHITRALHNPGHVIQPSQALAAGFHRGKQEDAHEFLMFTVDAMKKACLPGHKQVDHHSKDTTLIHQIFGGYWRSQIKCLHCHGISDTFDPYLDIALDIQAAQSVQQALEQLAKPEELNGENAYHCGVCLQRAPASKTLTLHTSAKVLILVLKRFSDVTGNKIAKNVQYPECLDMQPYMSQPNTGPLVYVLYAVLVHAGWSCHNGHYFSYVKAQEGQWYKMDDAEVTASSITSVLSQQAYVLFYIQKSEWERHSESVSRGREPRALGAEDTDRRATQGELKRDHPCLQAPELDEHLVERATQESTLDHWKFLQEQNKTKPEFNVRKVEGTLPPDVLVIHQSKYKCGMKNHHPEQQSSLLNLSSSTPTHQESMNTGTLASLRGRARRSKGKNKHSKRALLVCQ
# USP30 block = inhibitors of human USP30 deubiquitinase; inhibition, % at 25 µM; Q70CQ3; AID 1645860; purified USP30, Ub-rhodamine cleavage fluorescence; 47,000 tested, 5.3% active
# Hits are given with their value; 0 = inactive; - = no result shown. This is a sample that favours compounds with a hit; in the whole collection about 11% have one here. Rule as the data show it: active = inhibition above about 30%; inactive = the rest.
SMILES,USP28 block,USP17 block,USP30 block
Cc1ccc(Nc2cc(C(=O)N3CCCCC3)c3ccccc3n2)cc1C,0,0,0
Cc1c(Cc2ccccc2)sc(NC(=O)c2ccc(Cl)cc2)c1C(N)=O,0,33,0
Cc1ccc(-c2cc(C(=O)Nc3ccc(S(N)(=O)=O)cc3)[nH]n2)c(O)c1,48,39,32
COc1cccc(CCN2C[C@@]34CN(C(=O)c5cc(C)on5)C[C@@H](C[C@@H]3S2(=O)=O)O4)c1,0,0,0
Cc1ccc2nc(C(NC(=O)c3ccccn3)c3ccccc3)[nH]c2c1 (stereo not drawn),0,0,0
c1cc(-c2nc3c(c(N4CCOCC4)n2)CCC3)ccn1,0,0,0
Cc1cc(C)c(O)c(-c2cc(C(=O)Nc3ccccc3Cl)[nH]n2)c1,0,68,46
O=C1CC(c2cc3c(cc2Br)OCO3)c2cc3c(cc2N1)OCCO3 (stereo not drawn),0,67,0
O=C1CC(c2ccco2)Cc2nc(NCc3ccco3)ncc21 (stereo not drawn),0,34,0
CCn1c(SCC(=O)c2c(N)n(CC(C)C)c(=O)n(C)c2=O)nnc1-c1ccccc1,0,58,0
COc1ccc(-c2nn(-c3ccccc3)cc2C(=O)N2CCN(CCN3CCCC3)CC2)cc1,0,0,0
O=C(c1ccc2c(c1)OCO2)N1CCC2(C1)Nc1cccnc1NC2=NC1CCCC1 (stereo not drawn),0,0,0
COc1ccc(NC(=O)CSc2nccn(-c3ccc(F)c(F)c3)c2=O)cc1Cl,0,0,0
O=C(c1ccno1)N1CCC2(CC1)CN(c1ncccn1)c1ccccc12,0,0,0
Cc1nn(C)c2c1[C@@H](c1ccc(F)c(Br)c1)[C@H](NC(=O)c1ccccc1)C(=O)N2,71,0,0
CCOC(=O)c1[nH]c2c(c1Cc1ccccc1)C(=O)CC(C)(C)C2,0,42,0
O=C(NCC(=O)N1CCN(c2ccccc2)CC1)c1ccccc1,0,0,0
Cc1cn2c3c(=O)n(C)c(=O)n(C)c3nc2n1Cc1cccc2ccccc12,0,0,48
NS(=O)(=O)c1ccc(Cl)c(C(=O)OCc2csc(Nc3ccccc3)n2)c1,71,0,0
COc1ccccc1NC(=O)NCc1nnnn1-c1ccccc1,0,0,32
COc1cccc(CNC(=O)c2cnc3sc4c(n3c2=O)CCC4)c1,0,0,0
O=C(NCC1(O)CCc2ccccc21)c1ccc2c(c1)OCO2 (stereo not drawn),0,0,33
O=C(Nc1cccc(Oc2ccccc2)c1)c1c(F)cccc1F,36.1,0,0
NC(=O)c1cccc(NC(=O)c2cccc(Oc3ccccc3)c2)c1,0,0,0
c1ccc(-n2nnc(-c3noc(-c4ccncc4)n3)c2-c2ccncc2)cc1,0,0,0
SMILES,USP28 block,USP17 block,USP30 block
CCC(=O)Nc1c(C)noc1/C=C\c1ccc(S(=O)(=O)Nc2ccccc2CC)cc1,0,0,0
COc1ccc2nc(-n3nc(C)c4c3NC(=O)CC4c3ccc(F)cc3)sc2c1 (stereo not drawn),0,0,0
Cc1ccc(NC(=O)Cn2cc(S(=O)(=O)Cc3ccccc3)c3ccccc32)cc1Cl,0,0,0
Cc1cc(C2CCCN2C(=O)Nc2ccc(Cl)cc2)no1 (stereo not drawn),0,0,0
O=S(=O)(c1ccc(F)cc1)N1CCN(c2nnnn2-c2ccccc2)CC1,0,0,0
CC(=O)c1ccc(N2CCN(C(=O)c3ccc4noc(-c5ccccc5)c4c3)CC2)c(F)c1,0,0,0
Cc1ccc(-n2ccc(=O)c(-c3nc(-c4ccccc4F)no3)n2)cc1,0,0,0
Cc1ccccc1Cn1ccc(NS(=O)(=O)c2cnn(C)c2)n1,0,0,0
O[C@@H]1C[C@H]2CN(Cc3cccc(F)c3)[C@@H](Cc3ccccc3)CN2C1,0,0,0
O=C(c1ccc2cc[nH]c2c1)N1CCC2(CC1)N=C(c1ccccc1)NO2,0,33.9,0
O=C(O)CSc1nnc(-c2ccc(Br)cc2)n1Cc1ccco1,0,0,0
Cn1c(NC(=O)c2ccccc2F)c(-c2cccc(C(F)(F)F)c2)c(=O)c2ccccc21,0,0,0
O=C(COC(=O)C1CCCN1S(=O)(=O)c1ccc(Cl)cc1)Nc1ccc2c(c1)OCO2 (stereo not drawn),0,0,33
Cc1nc(N2CCCC2)ncc1-c1cc(=O)[nH]c(N2CCN(Cc3ccccc3)CC2)n1,0,0,0
COc1ccc2[nH]c3c(=O)n(Cc4ccc(C#N)cc4)cnc3c2c1,0,0,0
O=C(Nc1cc(F)ccc1F)c1ccc2c(c1)nnn2CCN1CCOCC1,0,0,0
COc1ccc(C(=O)CSc2nnc(-c3cc4ccccc4o3)n2C)cc1,0,0,0
Cc1nc(N2CCCCC2)ncc1-c1cc(=O)[nH]c(N2CCN(c3ccccc3)CC2)n1,0,0,0
COc1ccc(Cn2cccc2-c2nc(-c3ccncc3)no2)cc1,0,0,0
N#Cc1cccc(NC(=O)N2CCc3nc4ccccc4n3CC2)c1,0,0,33
CC(=O)Nc1ccc(C(=O)Nc2cccc(-c3noc(C)n3)c2)cc1,-,48.5,-
Cc1cccc(OCC(=O)Nc2ccc3c(c2)CCC(=O)N3Cc2ccccc2)c1,0,0,31
CN(C)C(=O)N1CCC2(CC1)C(=O)N(Cc1ccccc1)c1ccccc12,0,0,0
COCCCn1c(C(=O)Nc2ccc(OC)cc2)cc2c(=O)n3ccccc3nc21,0,0,0
CCn1c(=O)c(-c2ccc(C(=O)NCc3ccc(OC)cc3OC)cc2)nc2cccnc21,0,0,0
SMILES,USP28 block,USP17 block,USP30 block
O=C(COc1ccc(Cl)cc1)Nc1ccc2c(c1)CCC(=O)N2Cc1ccccc1,0,0,0
COc1ccc(C(=O)N2CCN(c3oc(/C=C/c4cccc(OC)c4)nc3C#N)CC2)cc1,0,0,0
Cn1c2ccccc2c(=O)c2c(=O)n(Cc3ccccc3)c(C3CCCCC3)nc21,0,0,41.7
Cc1ccc(NC(=O)COc2ccc(N3CC(C(N)=O)CC3=O)cc2)cc1C (stereo not drawn),0,0,0
Cc1ccc(Sc2ccc(C#N)cc2NC(=O)c2ccccc2C)cc1,0,0,41
COc1ccccc1C(=O)N1CCN2Cc3ccccc3N(C)CC2C1 (stereo not drawn),0,0,0
O=c1cc(CN2CCc3ccccc32)cc[nH]1,0,0,0
COc1ccc(-n2nnc(C(=O)Nc3cccc(Cl)c3)c2C)cc1,0,0,0
O=S(=O)(c1cccc(F)c1)N1CCN(c2nnnn2-c2ccccc2)CC1,0,30.5,0
CSc1cccc(NC(=O)Cn2cnc3c(-c4ccc(F)cc4)nsc3c2=O)c1,0,0,0
CC[C@@H](C(=O)[C@@H](C)[C@@H](O)[C@H](C)CCc1ccc(C)c(O)c1C(=O)O)[C@@H]1O[C@](CC)([C@H]2CC[C@](O)(CC)[C@H](C)O2)C[C@@H]1C,0,56.4,59.6
CCc1ccc(-n2c(=O)[nH]c3c(c2=O)C(C)(C)Cc2ccccc2-3)cc1,0,37,0
Cc1ccc(CC(=O)Nc2ccc(C)cc2-c2n[nH]c(C3CC3)n2)cc1,0,0,0
CC(C)n1c(=O)c(Nc2cccc(C(F)(F)F)c2)nc2ccncc21,0,0,0
Cc1ccc(SCC(O)CN2CCN(c3ccccc3)CC2)cc1 (stereo not drawn),0,0,0
CCCS(=O)(=O)Nc1ccc(-c2ccc3nnc(C)n3n2)cc1,0,0,0
CCCCCC(=O)Nc1ncc2c(n1)CC(c1ccc(OC)c(OC)c1)CC2=O (stereo not drawn),0,0,0
CCCCC/C=C/C(O)C(O)/C=C/c1ccc(Cl)c(O)c1CO (stereo not drawn),0,30.9,0

# Bioassay records deposited in PubChem BioAssay by Buhrlage Lab, Dana-Farber Cancer Institute and Novartis Institutes for BioMedical Research (Cambridge, Mass).
